These results are taken from PubChem BioAssay (NCATS).

The subject of test [1] is HIV-1 nucleocapsid protein NCp7 (binding to TG oligonucleotide). Kind of test: HIV Nucleocapsid (AID 346).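 Note: potency is the fitted concentration of half-maximal effect; potency is for inhibitors that block NC binding and lower polarization.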 The following applies: HIV-1 NC / fluorescein-TGTGTGTG probe, fluorescence polarization. The procedure, abridged: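 10 nM TG4xF probe with 100 nM nucleocapsid protein in high-salt Hepes pH 7.5 (250mM NaCl) containing 1uM ZnCl2 and reducing agents. Compound inhibition of binding was read as fluorescein polarization after 1 hr at room temperature.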

The target of test [2] is Lysosomal acid glucosylceramidase (Homo sapiens) (UniProt P04062). Briefly: Glucocerebrosidase-p2 (AID 348; in the data active = potency below about 10 µM; note: potency is the fitted concentration of half-maximal effect). The following applies: purified GBA, blue fluorogenic substrate, 40 min. The procedure, abridged:
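Compounds titrated from 0.6 nM upwards against 0.2 nM enzyme in pH 5.9 citric acid/KH2PO4, taurocholate, tween-20; blue fluorogenic substrate 80 uM, 40 min room temperature, stopped and read Ex 365/Em 440 for AC50.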

Test [3] can be described thus: AP1 Signaling Pathway (AID 357; active = well fitted curve in either direction with a large enough effect, not every such curve was filed as active;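 note: ME-180 reporter cells stimulated with EGF at its EC50 level; % is set by controls: 0 for no effect and ±100 for the full control effect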). The following applies: ME-180 AP-1-bla reporter, EGF-induced, beta-lactamase ratio, 5 h; at 7.69 µM (top of the series) unless noted. In short, it runs like this:
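A ratiometric CCF4 readout (405 nm excitation; 460 and 530 nm emission) quantified AP-1-driven beta-lactamase in ME-180 cells after 5 h with compound and EC50 EGF; AC50 values were derived for activators and inhibitors.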

Test [4] concerns the target Cytochrome P450 1A2 (Homo sapiens) (UniProt P05177). Kind of test: p450-cyp1a2 (AID 410; calls by dose curve;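 note: -100% = full effect of reference inhibitor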). Particulars: recombinant CYP1A2, luciferin-ME demethylation, luminescence; series mostly up to 11.4 µM. In short, it runs like this: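 Luminescent readout of luciferin formed from Luciferin-ME by human CYP1A2; data normalized against complete inhibition by 57 uM furafylline. Enzyme 20nM, substrate 100uM at Km, 100mM KPO4 buffer, 60 min reaction at room temperature.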

A short description of test [5]: NFAT Signaling Pathway (AID 444; active = well fitted curve in either direction with a large enough effect, not every such curve was filed as active;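 note: carbachol stimulus at about its EC50 of 1 µM final; % is set by controls: 0 for no effect and ±100 for the full control effect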). Particulars: Jurkat NFAT-bla M1, carbachol, beta-lactamase ratio, 5 h; at 7.69 µM (top of the series) unless noted. The procedure, abridged:
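Jurkat cells carrying an NFAT-driven β-lactamase reporter and co-transfected muscarinic M1 receptor were treated with compound plus carbachol (1 uM final, an EC50 level) for 5 h at 37 °C. CCF4 loading followed for 1 h at RT; 460/530 nm ratio gave %activity.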

Test [6] is described as follows: Stat Signaling Pathway (AID 446; active = well fitted curve in either direction with a large enough effect, not every such curve was filed as active;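 note: ME-180 cervical cancer cells given 40 pM IL-6 alongside compound; SIE-controlled beta-lactamase reporter measured as 460/530 nm FRET emission ratio; % is set by controls: 0 for no effect and ±100 for the full control effect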). Particulars: ME-180 SIE beta-lactamase reporter, IL-6 stimulated, 5 h; at 7.69 µM (top of the series) unless noted. In short, it runs like this: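 ME-180 cells carrying a SIE-driven beta-lactamase reporter are stimulated with 40 pM IL-6 for 5 h at 37C in the presence of compound. The 460/530 nm FRET substrate ratio is read after 2.5 h at RT. Data are normalised to 300 pM IL-6 and to 125 nM JAK inhibitor controls.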

The target of test [7] is Glucocorticoid receptor (Homo sapiens) (UniProt P04150). Kind of test: GR-GFP Redistribution (AID 450;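 active = compounds whose dose series gives a full or clear partial fitted curve of increased nuclear translocation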; note: potency is the fitted concentration of half-maximal effect). The following applies: U2OS GR-GFP nuclear translocation, laser cytometry, 2 h.
Test [8] shares this target. Kind of test: GR-EFC Redistribution (AID 451; calls by dose curve; note: potency is the fitted concentration of half-maximal effect). Particulars: CHO-K1 GR-EFC translocation, beta-gal luminescence, 2 h. In short, it runs like this: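 CHO-K1 cells stably expressing nuclear-localized β-gal enzyme acceptor and GR fused C-terminally to the enzyme donor fragment; ligand-driven nuclear translocation restores β-gal by complementation. Compounds titrated up to 46 uM final, 2 h at 37 °C; luminescence read.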

Test [9] has as its target Mitogen-activated protein kinase 10 (Mus musculus) (UniProt Q61831). Briefly: JNK3 AlphaScreen Assay (AID 530; active = well fitted curve in either direction with a large enough effect, not every such curve was filed as active;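 note: kinase came from lysate of stimulated human HepG2 cells; signal reports phosphorylation of biotinylated GST-cJun 1-79 at Ser73 with 10 µM ATP; % is set by controls: 0 for no effect and ±100 for the full control effect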). The following applies: JNK3 lysate, c-Jun phosphorylation; series mostly up to 57.1 µM. In short, it runs like this:
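Inhibitors reduce antibody binding to phosphorylated biotin-cJun, lowering AlphaScreen luminescence. Lysates from HepG2 cells pre-activated by IL-1beta plus TNF-alpha supplied JNK3; compounds were titrated.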

Test [10] addresses 3',5'-cyclic-AMP phosphodiesterase 4B (Homo sapiens) (UniProt Q07343). Kind of test: qHTS Assay for Inhibitors of PDE-IV (AID 607; active = well fitted activation curve with a large enough effect in the main read-out, with a control signal flat, not every such curve was filed as active; note: % of control where 0% means no effect). Particulars: HEK293 ACTOne CNG channel cells, membrane potential fluorescence; series mostly up to 22.9 µM. In short, it runs like this:
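HEK293 ACTOne cells with CNG channel (1000/well), endogenous PDE4; membrane potential dye, compounds up to 22.9 uM final. Fluorescence Ex 535/Em 590; RO 20-1724 (100 uM final) as reference.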

A number with no mark means an inactive call. Records with an inconclusive call do not appear. Calls of active or inactive are those of the source. Unless noted, the rule behind the calls is not given here. Bounds are passed on as bounds.

Glucocorticoid receptor (Homo sapiens), sequence (P04150 whole entry, looked up, the tested form may be a part): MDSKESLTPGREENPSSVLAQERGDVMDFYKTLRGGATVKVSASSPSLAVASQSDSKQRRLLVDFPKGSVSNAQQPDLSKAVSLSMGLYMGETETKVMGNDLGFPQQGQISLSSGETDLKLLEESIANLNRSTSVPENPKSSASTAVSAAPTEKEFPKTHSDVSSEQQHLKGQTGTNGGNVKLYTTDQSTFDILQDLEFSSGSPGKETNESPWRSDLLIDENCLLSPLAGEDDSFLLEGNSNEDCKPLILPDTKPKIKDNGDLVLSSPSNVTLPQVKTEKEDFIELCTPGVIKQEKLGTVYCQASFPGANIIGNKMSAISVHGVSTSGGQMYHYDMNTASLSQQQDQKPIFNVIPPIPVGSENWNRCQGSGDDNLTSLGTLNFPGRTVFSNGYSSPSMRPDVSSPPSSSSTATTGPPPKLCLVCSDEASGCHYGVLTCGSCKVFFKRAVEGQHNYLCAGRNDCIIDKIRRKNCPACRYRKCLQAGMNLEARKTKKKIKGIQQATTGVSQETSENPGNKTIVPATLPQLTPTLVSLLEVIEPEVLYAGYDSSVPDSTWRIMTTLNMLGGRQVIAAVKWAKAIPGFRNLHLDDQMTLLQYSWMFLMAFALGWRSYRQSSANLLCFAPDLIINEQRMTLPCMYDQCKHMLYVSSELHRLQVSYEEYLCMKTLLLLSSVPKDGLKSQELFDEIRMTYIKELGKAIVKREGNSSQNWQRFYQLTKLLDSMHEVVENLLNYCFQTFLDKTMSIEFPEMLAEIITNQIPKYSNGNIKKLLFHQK
3',5'-cyclic-AMP phosphodiesterase 4B (Homo sapiens), sequence (Q07343 whole entry, looked up): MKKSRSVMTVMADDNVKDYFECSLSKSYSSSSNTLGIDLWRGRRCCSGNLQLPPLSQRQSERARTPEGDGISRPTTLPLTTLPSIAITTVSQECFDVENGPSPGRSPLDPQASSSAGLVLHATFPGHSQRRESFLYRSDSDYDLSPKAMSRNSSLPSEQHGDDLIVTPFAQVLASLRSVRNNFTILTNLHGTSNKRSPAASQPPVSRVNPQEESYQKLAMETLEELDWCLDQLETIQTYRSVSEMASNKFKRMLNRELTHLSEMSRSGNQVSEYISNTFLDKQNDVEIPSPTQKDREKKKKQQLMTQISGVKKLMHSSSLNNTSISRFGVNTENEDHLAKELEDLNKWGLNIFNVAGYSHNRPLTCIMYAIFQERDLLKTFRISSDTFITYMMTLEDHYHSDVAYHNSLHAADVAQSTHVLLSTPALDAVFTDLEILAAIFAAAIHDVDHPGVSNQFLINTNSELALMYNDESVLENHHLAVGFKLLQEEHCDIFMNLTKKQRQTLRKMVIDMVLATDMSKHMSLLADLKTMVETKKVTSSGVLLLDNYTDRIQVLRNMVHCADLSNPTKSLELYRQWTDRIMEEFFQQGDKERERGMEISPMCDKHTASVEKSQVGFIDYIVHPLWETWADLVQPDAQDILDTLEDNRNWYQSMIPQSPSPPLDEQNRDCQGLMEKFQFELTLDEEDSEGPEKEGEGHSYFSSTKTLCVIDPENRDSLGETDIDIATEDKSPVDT
Lysosomal acid glucosylceramidase (Homo sapiens), sequence (P04062 whole entry, looked up): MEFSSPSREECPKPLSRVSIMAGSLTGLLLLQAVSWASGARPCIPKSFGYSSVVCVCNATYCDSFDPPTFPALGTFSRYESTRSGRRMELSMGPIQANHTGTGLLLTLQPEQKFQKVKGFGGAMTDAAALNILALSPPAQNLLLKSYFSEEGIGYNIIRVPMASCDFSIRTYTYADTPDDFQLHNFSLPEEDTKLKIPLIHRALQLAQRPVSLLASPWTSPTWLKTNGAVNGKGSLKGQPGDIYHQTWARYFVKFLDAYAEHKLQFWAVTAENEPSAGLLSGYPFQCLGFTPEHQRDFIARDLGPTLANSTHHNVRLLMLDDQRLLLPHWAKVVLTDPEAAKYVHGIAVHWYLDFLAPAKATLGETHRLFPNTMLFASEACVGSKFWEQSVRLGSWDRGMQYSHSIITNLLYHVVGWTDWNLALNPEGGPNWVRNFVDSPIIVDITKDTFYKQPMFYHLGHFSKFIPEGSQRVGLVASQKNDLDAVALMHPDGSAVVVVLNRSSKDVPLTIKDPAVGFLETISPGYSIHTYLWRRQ
Cytochrome P450 1A2 (Homo sapiens), sequence (P05177 whole entry, looked up): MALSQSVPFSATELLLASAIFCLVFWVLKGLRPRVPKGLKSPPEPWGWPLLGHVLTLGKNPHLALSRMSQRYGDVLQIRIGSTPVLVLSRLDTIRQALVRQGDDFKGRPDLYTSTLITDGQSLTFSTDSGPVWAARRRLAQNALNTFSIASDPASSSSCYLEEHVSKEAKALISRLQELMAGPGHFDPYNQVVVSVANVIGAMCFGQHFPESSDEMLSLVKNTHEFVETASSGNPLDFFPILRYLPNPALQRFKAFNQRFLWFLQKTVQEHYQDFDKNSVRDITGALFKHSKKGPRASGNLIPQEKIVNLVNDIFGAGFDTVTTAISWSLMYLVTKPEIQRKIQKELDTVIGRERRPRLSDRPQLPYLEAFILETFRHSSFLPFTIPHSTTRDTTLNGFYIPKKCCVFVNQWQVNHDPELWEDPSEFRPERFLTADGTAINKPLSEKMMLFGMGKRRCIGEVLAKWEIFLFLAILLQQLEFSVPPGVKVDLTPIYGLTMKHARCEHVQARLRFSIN

For the compound `CS(=O)(=O)N1CCC2(CC1)CN(C(=O)Nc1cccc(F)c1)C2`, the Potency in test [1] is greater than 20 µM. The same measure, in the same setting: next, `Cn1cccc1C(=O)N1CCC2(CC1)CCN(c1cccc(-c3ccccc3)c1)CC2`: greater than 20 µM; `CN(C)c1ccc(-c2ccc3ncnc(N(C)C)c3c2)cc1`: greater than 20 µM; `O=C(Nc1cccc(F)c1)N1CC2(CCN(C(=O)c3ccco3)CC2)C1`: greater than 20 µM. Take `COCCn1c(=O)c(-c2ccc(OC)cc2)nc2cnc(OCc3ccccc3)nc21`: the Potency in test [1] was greater than 20 µM. Regarding `COc1ccc(NC(=O)N2CCCC3(CCN(C(=O)c4cnccn4)CC3)C2)cc1`, the Potency in [1] is greater than 20 µM. As to `COc1ccc(-n2c(=O)c(C)nc3cnc(N4CCNCC4)nc32)cc1`, the Potency in [1] is greater than 20 µM. On the same count and under the same terms, to `O=c1cnc2cncnc2n1Cc1ccccc1Cl` belongs greater than 20 µM; to `COc1cccc(-c2cncnc2NCc2ccccc2)c1`, greater than 20 µM. `CS(=O)(=O)N1CCC2(CC1)CN(Cc1nccs1)C2`: the Potency in [1] is greater than 20 µM. On the same count and under the same terms, to `CN1CC[C@@]2(CCCN(C(=O)c3cccn3C)C2)C1` belongs greater than 20 µM; to `N#Cc1ccccc1-c1nc(NCCN2CCOCC2)c2ccccc2n1`, greater than 20 µM.

As for `COc1ccccc1CN1CC[C@@]2(CCCN(C(C)=O)C2)C1`, in test [1], the Potency was greater than 20 µM. Same read-out and setting: to `N#Cc1cccc(-c2nccc(NCc3cccnc3)n2)c1` belongs greater than 20 µM. Same read-out and setting: to `Cc1nc2cnc(Oc3ccccc3)nc2n(CCC#N)c1=O` belongs greater than 20 µM; to `COCC(=O)N1CCC2(CC1)CN(c1ccc(-c3ccccc3)cc1)C2`, greater than 20 µM; to `Cn1c(=O)c(-c2ccc(Cl)cc2)nc2cncnc21`, greater than 20 µM. Consider `O=C(c1csnn1)N1CCC2(CC1)CCN(c1ncccn1)CC2`, for which the Potency in [1] is greater than 20 µM.

Regarding `COC(=O)N1CCC2(CC1)CN(C(c1ccccc1)c1ccccc1)C2`, in test [1], the Potency was greater than 20 µM. Still for that read-out and setting: next, `O=C(c1cnccn1)N1CCC2(CC1)CCN(c1ccncc1)CC2`: greater than 20 µM; `c1cncc(-c2cc(-n3ccnc3)ncn2)c1`: greater than 20 µM. The same measure, in the same setting: next, `COc1ccc(-n2c(=O)cnc3cnc(N4CCOCC4)nc32)cc1`: greater than 20 µM. With `Cc1cnc(CNc2nc(-c3ccccc3Cl)nc3ccccc23)cn1`, in test [1], the Potency is greater than 20 µM.

For `COCC(=O)N1CCC2(CC1)CN(C(c1ccccc1)c1ccccc1)C2`, in [1], the Potency is greater than 20 µM.

As to `O=C(c1cnccn1)N1CCC2(CC1)CCN(c1ccccn1)CC2`, the Potency in test [1] was greater than 20 µM. The same measure, in the same setting: next, `COc1ccccc1-c1ccc2ncnc(NCCNC(C)=O)c2c1`: greater than 20 µM; `CN(C)c1ccc(-c2nc(NCc3cccnc3)c3ccccc3n2)cc1`: greater than 20 µM. The same measure, in the same setting: next, `COc1ccc(C(=O)N2CCC3(CC2)CN(Cc2ccc(C#N)cc2)C3)cc1`: greater than 20 µM; `COC(=O)N1CCC2(CCN(Cc3cc(C(F)(F)F)cc(C(F)(F)F)c3)CC2)CC1`: greater than 20 µM. On the same count and under the same terms, next, `O=C(c1ccco1)N1CCC2(CCCN(c3ccccn3)C2)CC1`: greater than 20 µM; `O=S(=O)(c1ccccc1)N1CCC[C@@]2(CCN(c3ccncc3)C2)C1`: greater than 20 µM; `O=C(c1ccncc1)N1CCC2(CCCN(Cc3ccncc3)C2)CC1`: greater than 20 µM. Turning to `N#Cc1cccc(NC(=O)N2CC[C@@]3(CCCN(C(=O)c4csnn4)C3)C2)c1`, the Potency in [1] was greater than 20 µM. On to `COc1ccc(Oc2ncc3nc(CCc4ccccc4)c(=O)n(CCC#N)c3n2)cc1`, for which, in test [1], the Potency is greater than 20 µM. As for `CS(=O)(=O)Nc1cccc(-c2ccc3ncnc(NCc4cccnc4)c3c2)c1`, the Potency in test [1] was greater than 20 µM. For `COc1ccccc1CNc1cc(-c2c(C)noc2C)ncn1`, the Potency in [1] was greater than 20 µM.

As for `O=[As](O)(O)c1ccc(N=Nc2ccc([As](=O)(O)O)cc2)cc1`, the values for the Potency in test [2], in test [7] and in test [8] were greater than 11.4 µM, greater than 46 µM and greater than 9.22 µM, respectively. Besides, the figures for the activity change, negative = inhibition in test [3], in test [5] and in test [9] were 2.76%, 2.59% and 2.69% [at 11.4 µM], respectively. Also, the Potency entry in test [4] is “inactive”. Also, the activity, negative = inhibition in test [6] was 4.67%. For the same compound, the call in test [10] was inactive.
